Results on five compounds are retold here after PubChem BioAssay.

Calls of active or inactive are those of the source.

A short description of experiment [1]: optical density shifts of acrAB sulA E. coli – strain DRC41, OD650, 48 h, E. coli filamentation inducer project, primary screen (AID 1152).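 Also: E. coli MC1000 strain DRC41 lacking acrAB efflux pump and sulA.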 The settings on record: higher = more signal, called active from +8 up or from −8 down.
The nature of experiment [2]: probe aLefty1 binding on compound microarray – biochemical, small-molecule microarray, 635/667 nm fluorescence, primary screen (AID 1153).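 Also: score merges spot fluorescence with signal-to-noise ratio from the scanned slide images.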 The settings on record: higher = more signal.
Experiment [3] in a line: plasmodial surface anion channel blockers, osmotic lysis – cell-based, P. falciparum Indochina, OD700, 1 h, primary screen (AID 1154). Particulars: P. falciparum Indochina infected RBC osmotic lysis, higher = more signal, called active from +8 up or from −8 down.
The nature of experiment [4]: plasmodial surface anion channel blockers, osmotic lysis – cell-based, P. falciparum Indochina, OD700, 2 h, primary screen (AID 1155).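 Also: lysis reports solute entry through the parasite surface anion channel PSAC.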 Particulars: P. falciparum Indochina infected erythrocytes, higher = more signal, called active from +8 up or from −8 down.
Experiment [5] in a line: changes in parasitized red cell lysis, either direction – P. falciparum Indochina, OD700, 3 h, PSAC antagonist project, primary screen (AID 1156). Particulars: P. falciparum-infected erythrocytes, osmotic lysis, higher = more signal, called active from +8 up or from −8 down.
A short description of experiment [6]: plasmodial surface anion channel blockers, osmotic lysis – cell-based, P. falciparum Indochina, OD700, 18 h, primary screen (AID 1157). The settings on record: P. falciparum Indochina infected erythrocytes, osmotic lysis OD700, 18 h; higher = more signal, called active from +8 up or from −8 down.
The nature of experiment [7]: S6 kinase pathway phospho-S6 level changes – cell-based, A549, cytoblot, luminescence, serum-stimulated, primary screen (AID 1158).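 Also: serum-stimulated A549 lung adenocarcinoma cells; signal is phosphorylated S6 detected by cytoblot immunostaining with HRP secondary.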 Particulars: 5 h, higher = more signal.
Experiment [8] concerns the target NADPH oxidase 2 (Homo sapiens) (UniProt P04839). The experiment can be described thus: compounds shifting NOX2 Amplex Red fluorescence – cell-based, HEK293-NOX2, PMA-stimulated, NOX inhibitor project, primary screen (AID 1159). Also: test concentration not given here. Particulars: 45 min, higher = more signal, called active from +8 up or from −8 down.
Experiment [9] has as its target NADPH oxidase 4 (Homo sapiens) (UniProt Q9NPH5). The experiment in a line: compounds shifting NOX4 Amplex Red fluorescence – cell-based, HEK293-NOX4, tetracycline-induced, NOX inhibitor project, primary screen (AID 1160). Particulars: HEK293-NOX4, Amplex Red H2O2 fluorescence, 45 min; higher = more signal, called active from +8 up or from −8 down.
The target of experiment [10] is NADPH oxidase 5 (Homo sapiens) (UniProt Q96PH1). The experiment in a line: compounds shifting NOX5 Amplex Red fluorescence – cell-based, HEK293-NOX5, NOX inhibitor project, primary screen (AID 1161). The settings on record: HEK293-NOX5, ionomycin, 45 min, higher = more signal.
Experiment [11] can be described thus: compound effects on lung adenocarcinoma cell viability – A549, calcein-AM fluorescence, 48 h, basal, profiling panel (AID 1162). Also: test concentration not given here. Particulars: higher = more signal.
Experiment [12] is described as follows: compound effects on differentiated 3T3-L1 adipocyte viability – cell-based, 3T3-L1 adipocytes, calcein-AM fluorescence, 48 h, basal, profiling panel (AID 1163). Also: test concentration not given here. The settings on record: 3T3-L1 adipocytes viability, higher = more signal.
Experiment [13] in a line: compound effects on hepatocellular carcinoma cell viability – HepG2, calcein-AM fluorescence, 48 h, basal, profiling panel (AID 1164). Also: test concentration not given here. Particulars: higher = more signal.
The nature of experiment [14]: compound effects on multiple myeloma cell viability – MM1S, calcein-AM fluorescence, 48 h, basal, profiling panel (AID 1165).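 Also: viability of MM1S multiple myeloma cells under basal unstimulated conditions; test concentration not given here.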 The settings on record: higher = more signal.
Experiment [15] in a line: calcein-AM signal in unstimulated myeloma cells – cell-based, calcein-AM fluorescence, 48 h, PK04 Diversity Set, profiling panel (AID 1166).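 Also: cells grown under basal conditions without added stimulus; test concentration not given here.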 The settings on record: RPMI8226 myeloma viability, higher = more signal.
The nature of experiment [16]: JC-1 mitochondrial signal, unstimulated HepG2 cells – cell-based, JC-1 fluorescence, 24 h, 100 nL compound, profiling panel (AID 1167). Also: test concentration not given here. Particulars: HepG2 mitochondrial potential, higher = more signal.
Experiment [17] in a line: JC-1 mitochondrial signal, unstimulated adipocytes – cell-based, JC-1 fluorescence, 3T3-L1 adipocytes, 24 h, 100 nL compound, profiling panel (AID 1168). Also: test concentration not given here. The settings on record: JC-1 mitochondrial fluorescence, higher = more signal, called active from +8 up or from −8 down.
A short description of experiment [18]: JC-1 mitochondrial signal, unstimulated myeloma cells – cell-based, JC-1 fluorescence, RPMI8226, 24 h, 100 nL compound, profiling panel (AID 1169). Also: test concentration not given here. Particulars: JC-1 mitochondrial potential fluorescence, higher = more signal.
A short description of experiment [19]: JC-1 mitochondrial signal, unstimulated MM1S myeloma – cell-based, JC-1 fluorescence, 24 h, 100 nL compound, profiling panel (AID 1170). Also: test concentration not given here. The settings on record: MM1S mitochondrial potential, higher = more signal.
The nature of experiment [20]: resazurin metabolic signal in A549 cells – cell-based, resazurin fluorescence, 24 h, PK04 Diversity Set, profiling panel (AID 1171). Also: test concentration not given here. The settings on record: A549 viability, higher = more signal, called active from +8 up or from −8 down.

Sequence of NADPH oxidase 2 (Homo sapiens) (P04839 whole entry, looked up): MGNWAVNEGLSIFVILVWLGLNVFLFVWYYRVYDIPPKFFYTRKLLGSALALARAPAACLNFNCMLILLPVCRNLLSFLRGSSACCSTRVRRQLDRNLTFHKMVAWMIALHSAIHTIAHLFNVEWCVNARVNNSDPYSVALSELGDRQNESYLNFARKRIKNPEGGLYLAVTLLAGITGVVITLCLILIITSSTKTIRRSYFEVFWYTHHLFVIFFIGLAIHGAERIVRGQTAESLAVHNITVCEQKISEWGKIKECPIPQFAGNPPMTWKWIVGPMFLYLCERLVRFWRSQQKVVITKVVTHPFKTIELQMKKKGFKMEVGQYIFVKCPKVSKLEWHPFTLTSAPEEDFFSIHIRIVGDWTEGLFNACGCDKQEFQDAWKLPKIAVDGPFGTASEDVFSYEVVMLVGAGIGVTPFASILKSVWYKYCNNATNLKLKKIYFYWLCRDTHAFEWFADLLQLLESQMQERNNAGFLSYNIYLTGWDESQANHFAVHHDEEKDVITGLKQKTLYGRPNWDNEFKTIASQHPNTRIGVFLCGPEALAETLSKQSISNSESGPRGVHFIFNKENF
Sequence of NADPH oxidase 5 (Homo sapiens) (Q96PH1 whole entry, looked up): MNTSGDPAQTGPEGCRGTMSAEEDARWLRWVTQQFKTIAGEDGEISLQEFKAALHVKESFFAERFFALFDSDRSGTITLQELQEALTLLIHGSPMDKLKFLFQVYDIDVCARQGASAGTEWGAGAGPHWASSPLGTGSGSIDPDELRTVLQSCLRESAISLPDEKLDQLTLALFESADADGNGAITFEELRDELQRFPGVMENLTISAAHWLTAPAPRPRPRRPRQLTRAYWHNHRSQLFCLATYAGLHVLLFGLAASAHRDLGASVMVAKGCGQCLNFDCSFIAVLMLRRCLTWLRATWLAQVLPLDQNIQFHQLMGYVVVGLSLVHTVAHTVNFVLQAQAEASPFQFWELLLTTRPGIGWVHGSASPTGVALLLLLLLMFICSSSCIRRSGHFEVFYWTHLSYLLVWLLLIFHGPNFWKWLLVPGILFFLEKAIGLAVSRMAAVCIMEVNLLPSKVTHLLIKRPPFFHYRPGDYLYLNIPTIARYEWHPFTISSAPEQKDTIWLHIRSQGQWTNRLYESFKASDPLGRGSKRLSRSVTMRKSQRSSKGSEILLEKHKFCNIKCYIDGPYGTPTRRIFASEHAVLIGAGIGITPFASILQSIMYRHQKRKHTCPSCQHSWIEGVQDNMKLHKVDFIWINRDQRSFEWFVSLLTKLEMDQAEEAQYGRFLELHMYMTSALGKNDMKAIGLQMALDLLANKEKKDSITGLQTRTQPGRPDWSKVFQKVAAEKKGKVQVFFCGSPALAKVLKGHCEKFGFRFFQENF
Sequence of NADPH oxidase 4 (Homo sapiens) (Q9NPH5 whole entry, looked up): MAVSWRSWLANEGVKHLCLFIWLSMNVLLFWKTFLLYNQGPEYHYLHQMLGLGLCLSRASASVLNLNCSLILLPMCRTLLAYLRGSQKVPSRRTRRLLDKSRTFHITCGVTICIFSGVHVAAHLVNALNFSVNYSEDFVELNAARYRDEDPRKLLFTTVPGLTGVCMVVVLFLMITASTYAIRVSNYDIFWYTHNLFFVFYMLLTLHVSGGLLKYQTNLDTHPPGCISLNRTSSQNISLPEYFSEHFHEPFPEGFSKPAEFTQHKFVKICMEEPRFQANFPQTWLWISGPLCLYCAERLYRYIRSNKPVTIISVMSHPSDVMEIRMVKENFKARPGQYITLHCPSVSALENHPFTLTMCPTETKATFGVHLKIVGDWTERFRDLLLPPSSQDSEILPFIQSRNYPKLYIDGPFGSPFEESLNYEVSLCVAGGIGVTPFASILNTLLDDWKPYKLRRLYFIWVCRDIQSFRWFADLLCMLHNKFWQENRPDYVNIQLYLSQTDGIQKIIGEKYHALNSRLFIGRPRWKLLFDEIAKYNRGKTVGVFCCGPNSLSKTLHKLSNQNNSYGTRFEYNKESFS

For `COCCOC(=O)N1C(=O)[C@@]2(c3cc(C#CC4(O)CCCCCC4)ccc31)[C@H](c1ccccc1OCCO)N1[C@H](c3ccccc3)[C@H](c3ccccc3)OC(=O)[C@H]1[C@@H]2C(=O)N1CCN(c2ncccn2)CC1`, the z-score was 0.888 (inactive) in experiment [1]; 1.67 (inactive) in experiment [3]; 1.31 (inactive) in [4]; 0.824 (inactive) in experiment [5]; 0.712 (inactive) in experiment [6]; -0.0324 in experiment [7]. The z-score in experiment [8] was 0.342 (inactive); in [9] it was 0.386 (inactive); in experiment [10], 1.03; in experiment [11] it was -0.244; in [12] it was -0.464; in experiment [13], 1.4. Besides, the z-score in experiment [14] was -0.404; in experiment [15], -1.14; in experiment [16], 0.673; in experiment [17], 1.86 (inactive); in experiment [18] it was -0.965; in [19] it was -1.05. For the same compound, the z-score in experiment [20] was -0.461 (inactive). Besides, the composite z-score in experiment [2] was -0.0437.

`COc1cccc(-c2cccc(=O)o2)c1`: the z-score in experiment [1] was 0.0997 (inactive); in [3], 10.4 (active); in [4], 1.6 (inactive); in experiment [5], -0.685 (inactive); in experiment [6] it was 0.611 (inactive); in experiment [7], -0.684. The z-score in [8] was 0.705 (inactive); in [9], -1.15 (inactive); in [10] it was -1.47; in experiment [11], -1.06; in experiment [12], -0.458; in [13], -0.834. In addition, the z-score was 0.192 in experiment [14]; -1.87 in experiment [15]; -1.27 in experiment [16]; 0.236 (inactive) in experiment [17]; 0.812 in experiment [18]; 0.0881 in [19]. Besides, the z-score in experiment [20] was 0.563 (inactive). Besides, in experiment [2], the composite z-score came out at 0.565.

On to `COCCOC(=O)N1C(=O)[C@@]2(c3cc(C#CCC(C(=O)OC)C(=O)OC)ccc31)[C@H](c1ccccc1OCCO)N1[C@H](c3ccccc3)[C@H](c3ccccc3)OC(=O)[C@H]1[C@@H]2C(=O)NC[C@H](O)c1ccccc1`, for which the z-score in experiment [1] was -0.165 (inactive); in experiment [3] it was 1.95 (inactive); in [4], 1.35 (inactive); in experiment [5] it was -0.0048 (inactive); in experiment [6] it was 0.781 (inactive); in experiment [7], 0.213. The z-score was 1.57 (inactive) in [8]; 1.07 (inactive) in experiment [9]; 1.41 in experiment [10]; -0.0256 in experiment [11]; 0.821 in experiment [12]; 0.015 in [13]. For the same compound, the z-score was -3.44 in experiment [14]; -3.9 in experiment [15]; -0.187 in experiment [16]; 2.16 (inactive) in experiment [17]; -0.776 in experiment [18]; -1.81 in [19]. In addition, the z-score in [20] is -0.55 (inactive). Also, the composite z-score in [2] came to 0.557.

Take `CCCC[C@H]1OB(O)C[C@H]2C1=C(COC)C[C@H]1C(=O)N(C)C(=O)[C@H]12`: the z-score in [1] was -0.971 (inactive); in experiment [3] it was 0.431 (inactive); in experiment [4], 0.0082 (inactive); in [5], -1.19 (inactive); in [6], 0.232 (inactive); in experiment [7], -0.18. Moreover, the z-score in [8] was -0.251 (inactive); in [9], 0.221 (inactive); in experiment [10], 0.786; in [11], -0.0959; in [12] it was -0.671; in experiment [13], -0.653. Further, the z-score in experiment [14] was -1.34; in [15], -0.744; in experiment [16], -1.27; in [17], 0.0166 (inactive); in experiment [18], -0.528; in [19], -0.355. The z-score in experiment [20] was -0.531 (inactive). This compound also displayed a composite z-score in experiment [2] of -0.196.

Turning to `CCOC(=O)C[C@H]1[C@H](OC(=O)c2ccccc2-c2ccccc2)[C@@H](NC(=O)CC(C)C)c2cc(OCCCO)ccc2N1C(=O)Cc1ccc(OC)cc1`, the z-score in experiment [1] was -0.892 (inactive); in experiment [3], 2.71 (inactive); in experiment [4] it was 0.317 (inactive); in experiment [5], 0.587 (inactive); in [6], 0.207 (inactive); in [7], 0.633. Moreover, the z-score was -0.234 (inactive) in experiment [8]; 1.21 (inactive) in experiment [9]; -0.33 in experiment [10]; 0.412 in experiment [11]; 0.417 in experiment [12]; 0.612 in experiment [13]. Further, the z-score is -1.52 in experiment [14]; -0.884 in [15]; 1.4 in [16]; 0.652 (inactive) in [17]; -0.0827 in [18]; 0.32 in experiment [19]. For the same compound, in [20], the z-score was 1.34 (inactive). Besides, the composite z-score in experiment [2] is -0.0094.
